Assay results from PubChem BioAssay AID977622 (Broad Institute, 2014).
In all, about 1,900 compounds went through this assay and fewer than 10 were called active. Another 39% or so got no clear call; they are omitted.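 The calls were made as follows: active = Green signal of the normal strain falls at least twice as much as red signal of the resistant mutant, with overall culture growth loss under a set limit; inconclusive = no clear call, values can overlap the other calls; inactive = the rest.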 These entries were drawn from the full list.

Assays:
[1] = growth inhibition of wild-type GFP E. coli, dose response, h38 mutant RFP, cherry-pick (AID 977622); conditions: activity change: E. coli mixed culture, total growth OD600 at 50 uM, at 50 µM
[2] = tested on: E. coli h38 humanized mutant ribosome RFP fluorescence, mixed culture, 24 h; assay: as above; conditions: h38 mutant RFP at 50 uM; at 50 µM

Row | Compound | activity change [1] | outcome [1] | activity change [2]
1 | C[C@H]1CN([C@@H](C)CO)C(=O)CCCn2nncc2CO[C@@H]1CN(C)Cc1ccccc1C(F)(F)F | -28.1% | inactive | -45.2%
2 | Cn1nc(C(=O)Nc2cccc(S(=O)(=O)N3CCCCC3)c2)c2ccccc2c1=O | -5.66% | inactive | -3.97%
3 | O=S1(=O)N[C@H](Cc2ccccc2)COc2cc(N3CCSCC3)ccc21 | -14.3% | inactive | 12%
4 | CN(CCOc1ccccc1)S(=O)(=O)c1ccccc1C#N | -20.9% | inactive | –
5 | CN(C)S(=O)(=O)c1cccc(C(=O)OCC(=O)c2ccc3c(c2)NC(=O)CO3)c1 | -6.04% | inactive | –
6 | O=C(COC(=O)C1CC2C=CC1C2)Nc1ccc([N+](=O)[O-])cc1 (configuration not stated) | -15.1% | inactive | -8.7%
7 | C[C@@H]1CN([C@@H](C)CO)C(=O)CCCn2nncc2CO[C@H]1CN(C)C(=O)Nc1cccc(C(F)(F)F)c1 | -2.42% | inactive | -7.01%
8 | Fc1cccc(Cc2c(-c3ccco3)nc3c4ccccc4ccn23)c1 | 3.21% | inactive | 15.9%
9 | O=C(c1ccccc1)C1Oc2ccccc2C2CC(c3cccs3)=NN12 (configuration not stated) | -7.77% | inactive | 46.5%
10 | C=CCSc1cc(C)nc2c(-c3ccccc3)c(C)nn12 | -4.42% | inactive | -3.25%
11 | Cc1cc(C)c(OCC(=O)OCC(=O)N2CCc3ccccc3C2)c(C)c1 | -18.4% | inactive | -19.1%
12 | Cc1noc(C)c1NC(=O)Nc1ccc2c(c1)C(=O)N([C@H](C)CO)C[C@H](C)[C@H](CN(C)C(=O)Nc1ccc3c(c1)OCO3)OCCCC[C@@H](C)O2 | -29.4% | inactive | -22.3%
13 | COc1ccccc1NC(=O)CSc1nccn1Cc1ccc(F)cc1 | -34.2% | inactive | -43.9%
14 | COc1cc2ccccc2cc1C(=O)NCC(c1cccs1)N(C)C (configuration not stated) | -20.3% | inactive | 10.8%
15 | COc1cccc(NC(=O)N(C)C[C@H]2Oc3ncc(C#Cc4cccnc4)cc3C(=O)N([C@H](C)CO)C[C@H]2C)c1 | -8.41% | inactive | -2.54%
16 | O=C(O)CC(CC(=O)Nc1ccc(Oc2ccccc2)cc1)c1ccccc1 (configuration not stated) | -38.6% | inactive | -21.4%
17 | Cc1onc(-c2ccccc2Cl)c1C(=O)N1CCN(Cc2ccc3c(c2)OCO3)CC1 | -18.8% | inactive | -29.8%
18 | Cc1cc(C)nc(SCCC(=O)Nc2ccccc2Cl)n1 | – | inactive | 4.04%
19 | C=CCNc1ccc2c(c1)OC[C@H](CC(C)C)NS2(=O)=O | -16.5% | inactive | -12.1%
20 | CCCCCCCNC(=O)c1ccc(N2CCC3(CC2)OCCO3)c([N+](=O)[O-])c1 | -71.7% | inactive | 33.2%
21 | CCn1nc(C)cc1C(=O)N1CCCC(C(=O)c2ccc3ccccc3c2)C1 (configuration not stated) | -3.63% | inactive | 3.47%
22 | CSc1ccccc1C(=O)NCCc1ccc(S(=O)(=O)N2CCCCC2)cc1 | -6.73% | inactive | –
23 | CCOc1ncccc1C(=O)OCC(=O)NCCCc1ccccc1 | -34.2% | inactive | 13.1%
24 | Cn1cc(CN2CCCC(C(=O)Nc3cccc(-c4cc5ccccc5[nH]4)c3)C2)cn1 (configuration not stated) | -25.9% | inactive | -29%
25 | COc1ccccc1CC(=O)NCCCc1ccccc1 | 0.195% | inactive | 28.9%

Row | Compound | activity change [1] | outcome [1] | activity change [2]
26 | CN1C(=O)c2cc(NC(=O)c3cccc(F)c3)ccc2OC[C@H]2O[C@@H](CC(=O)NCC3CCCCC3)CC[C@@H]21 | -45.8% | inactive | -19.3%
27 | C[C@H](CO)N1C[C@H](C)[C@H](CN(C)C(=O)Nc2ccc(F)cc2)Oc2c(NC(=O)Nc3ccccc3)cccc2C1=O | -24.1% | inactive | 16.4%
28 | O=C(Nc1c(S(=O)(=O)c2ccc(Cl)cc2)csc1Br)c1ccccc1Cl | 9.68% | inactive | 8.46%
29 | O=C(CCc1nc2ccccc2s1)OCC(=O)c1ccccc1 | 6.3% | inactive | -0.655%
30 | Cc1ccc2nc(N(CCN(C)C)C(=O)C3CCN(S(=O)(=O)c4cccs4)CC3)sc2c1 | -21.5% | inactive | –
31 | Cc1cccc(-c2ccc([C@@H]3[C@@H](CO)N4CCCCN(S(=O)(=O)c5ccccc5C)C[C@@H]34)cc2)c1 | -8.54% | inactive | 21%
32 | COc1ccc(C#Cc2ccc([C@H]3[C@@H](CO)N4CCCCN(C(=O)Nc5cccc(F)c5)C[C@H]34)cc2)cc1 | -17.6% | inactive | 73.7%
33 | Cc1cc(C)n(CC(O)COc2ccc3ccccc3c2)n1 (configuration not stated) | 4.91% | inactive | 10.9%
34 | N#Cc1nc(COc2cccc(Cl)c2)oc1N1CCCC1 | -6.55% | inactive | –
35 | COc1ccc(CC(=O)NCc2csc(-c3cccs3)n2)cc1OC | -8.86% | inactive | -8.02%
36 | Cc1ccc(-n2c(SCC(N)=O)nnc2-c2cnccn2)cc1 | -6.07% | inactive | -24.8%
37 | COc1ccc(C)c2sc(N(CCN(C)C)C(=O)c3ccc(S(=O)(=O)N(C)c4ccccc4)cc3)nc12 | -16.8% | inactive | 11%
38 | CCCc1nc2ccc(Br)cn2c1Cc1cccc(Cl)c1 | -8.44% | inactive | 4.58%
39 | CS(=O)(=O)c1ccc(Cl)c(NC(=O)COC(=O)c2c(Cl)cccc2Cl)c1 | -7.03% | inactive | -3.81%
40 | COc1ccc(Cc2c(-c3cccc(Cl)c3)nc3ccc(Cl)cn23)c(C)c1 | -9.93% | inactive | 1.24%
41 | OC1CCN(c2c3c(nc4cc(-c5cccc(F)c5)nn24)CCCC3)CC1 | -19% | inactive | -5.04%
42 | CN(Cc1ccccc1NS(=O)(=O)c1ccc(Cl)cc1)C1CCCCC1 | 4.68% | inactive | 25.7%
43 | O=C1c2ccccc2CSc2c(O)cccc21 | -41.7% | inactive | -51.2%
44 | CCN(CC)CCNC(=O)c1cc2cc3ccc(OC)cc3nc2o1 | -17.2% | inactive | -1.99%
45 | C[C@H](CO)N1C[C@H](C)[C@@H](CN(C)C(=O)CCCN(C)C)OCCCC[C@H](C)Oc2ccc(NC(=O)Nc3cccc4ccccc34)cc2C1=O | 1.54% | inactive | -2.48%
46 | COc1ccccc1NC(=O)COC(=O)Cc1c[nH]c2ccccc12 | -29.2% | inactive | -34.7%
47 | NC(=O)c1ccsc1NC(=O)COC(=O)Cc1ccc(F)cc1 | -13.5% | inactive | -23.2%
48 | COc1cccc(C(=O)Nc2nnc(S(=O)(=O)N(C)Cc3ccccc3)s2)c1 | -30.6% | inactive | -13.1%
49 | Cc1noc(C)c1NC(=O)Nc1ccc2c(c1)C(=O)N([C@H](C)CO)C[C@@H](C)[C@@H](CN(C)C(=O)Nc1ccc3c(c1)OCO3)OCCCC[C@@H](C)O2 | -6.3% | inactive | -16.3%
50 | CC(NC(=O)c1c(N)[nH]c(C(=O)c2ccccc2)c1-c1ccccc1Br)c1cccc2ccccc12 (configuration not stated) | -15.6% | inactive | 41.2%

Row | Compound | activity change [1] | outcome [1] | activity change [2]
51 | COC(=O)CN1C(=S)N(c2ccc(F)cc2)C(=O)C1CC(=O)Nc1ccc(F)cc1 (configuration not stated) | -1.47% | inactive | -5.83%
52 | COc1cc(OC)cc(C(=O)N[C@H](C(=O)OCC(=O)Nc2ccc(F)c(F)c2F)C(C)C)c1 | -1.83% | inactive | -9.06%
53 | O=C(NCc1ccccc1)c1ccc(-c2cn[nH]c2)c2ccoc12 | -21.8% | inactive | -23.8%
54 | CCC(=O)Nc1nc2c(OC)ccc(OC)c2s1 | – | inactive | -14.1%
55 | O=C(Nc1cccc(Cl)c1)N1C[C@@H]2[C@H](c3ccccc31)[C@@H](CO)N2C(=O)c1cccnc1 | 7.11% | inactive | 2.16%
56 | c1ccc(SCc2nc3ccccc3s2)nc1 | -3.53% | inactive | 8.07%
57 | Cc1ccc(NS(=O)(=O)c2ccc3c(c2)CCC(=O)N3)cc1C | -8.95% | inactive | -10.9%
58 | O=C(Nc1cccc(F)c1)N1C[C@@H]2[C@H](c3ccccc31)[C@H](CO)N2C(=O)Cc1ccccn1 | 4.66% | inactive | -3.32%
59 | COc1ccc(-c2cc(C(=O)Nc3ccc(C(N)=O)cc3)c3ccccc3n2)cc1OC | 8% | inactive | -4.25%
60 | N#Cc1ccc(-c2ccc(C3[C@H]4CNC[C@@H]3N4S(=O)(=O)c3ccc(-c4ccccc4)cc3)cc2)cc1 (some centres not stated) | -54.5% | inactive | 244%
61 | Nc1ccc(C(=O)OCCCc2nc3cc4ccccc4cc3[nH]2)cc1 | 3.79% | inactive | 0.364%
62 | O=C(NCc1nc2ccccc2[nH]1)c1ccc(S(=O)(=O)N2CCCC2)cc1 | -24.9% | inactive | 2.82%
63 | CC[n+]1c(C)cc2c(sc3ccccc32)c1C | -0.26% | inactive | -7%
64 | COc1ccccc1NC(=O)CSc1ncc(CO)n1Cc1ccc(F)cc1 | -27.8% | inactive | -17.1%
65 | CSc1ccc(CN(C)C(=O)C(c2ccccc2)c2ccccc2)cc1 | -21.9% | inactive | -20.3%
66 | O=C(Nc1ccc(C(=O)Nc2ccccc2Cl)cc1)c1cccnc1 | -26.4% | inactive | -26%
67 | COC(=O)c1ccc(CCc2cc(O)c(Br)cc2O)cc1 | -52.8% | inactive | 27.3%
68 | O=C(Nc1ccc(C(=O)c2ccccc2)cc1)c1ccccc1 | -40.2% | inactive | -22.1%
69 | OC[C@H]1[C@H](c2ccc(-c3ccc(F)cc3)cc2)[C@@H]2CN(Cc3ccncc3)CCCCN12 | -3.55% | inactive | -17.5%
70 | O=C(NCCCn1ccnc1)c1sc2cc([N+](=O)[O-])ccc2c1Cl | -6% | inactive | -1.75%
71 | CCC1(CC)NC(=O)N(CC(=O)N2N=C(c3ccc(Cl)cc3)CC2c2ccco2)C1=O (configuration not stated) | -19.3% | inactive | -38.4%
72 | O=C(COc1cccc2c1CCN(Cc1ccccc1F)C2=O)N1CCCCC1 | -32.1% | inactive | –
73 | O=C(Nc1cccc(S(=O)(=O)c2cccc(NC(=O)C3CC3)c2)c1)C1CC1 | -38.1% | inactive | 4.96%
74 | O=S(=O)(Cc1ccccc1)N1CCCCN2[C@@H](CO)[C@@H](c3ccc(-c4cccnc4)cc3)[C@@H]2C1 | -6.81% | inactive | 16.2%
75 | Cc1noc(C)c1NC(=O)Nc1ccc2c(c1)C(=O)N([C@@H](C)CO)C[C@@H](C)[C@@H](CN(C)C(=O)Nc1ccc3c(c1)OCO3)OCCCC[C@@H](C)O2 | -2.53% | inactive | 20.3%
